What all share (conditions): concentration: 10 µM; 24 h
Assay [1] concerns HCC1569. Put plainly: cell number relative to DMSO (% of DMSO); higher = more cells (less growth inhibition / toxicity). In outline:
(§1)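 H1.0 nuclear intensity or cell number is stated as percent of the plate control, based on the median of replicates, and HCC1569 values were smoothed for positional effects. These came from HCC1569 and TDF cells treated with compounds at 10 µM for 24 h at 37 °C in triplicate, then fixed in 3.7% formaldehyde and stained with a rabbit anti-H1.0 antibody, an AlexaFluor 647 secondary and DAPI.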

Assay [2] concerns TDF. Described as above. In outline:
as §1

Assay [3] deals with TDF. The experiment in a line: H1.0 immunofluorescence intensity relative to DMSO (% of DMSO); higher = stronger H1.0 induction, active = 120 or more. In outline:
as §1

For assay [4], the system named is HCC1569. Put plainly: H1.0 immunofluorescence intensity relative to DMSO (% of DMSO); higher = stronger H1.0 induction, active = 140 or more. In outline:
as §1

“And” between values parts separate entries of the source, which are not always exact repeats. Equal values may be shown once. ± gives the standard deviation of the averaged measurements.
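Throughout, for H1.0 immunofluorescence intensity relative to DMSO: TDF is a line of transformed human dermal fibroblasts of mesenchymal origin.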
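Throughout, for cell number relative to DMSO: TDF denotes transformed human dermal fibroblasts of mesenchymal origin.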

Consider `CC1=CC(=O)c2ccccc2C1=O` [Menadione], for which the cell number in the assay with HCC1569 [1] is 99.9; in the assay with TDF [2], 82.8. The H1.0 immunofluorescence intensity in the assay on TDF [3] was 106 (inactive); in the assay on HCC1569 [4], 91.9 (inactive).
Taken in the same sequence, the figures for `CCCCCCC=CCCCCCCCCCC(=O)O` [11(E)-Octadecenoic acid] were 101, 99.5, 105 (inactive) and 103 (inactive).
On the same counts, the results for `CNC(=O)C1OC(n2cnc3c(NCc4ccc(N)cc4)ncnc32)C(O)C1O` (stereo not drawn) are 99.9, 98.3, 93.8 (inactive) and 90.6 (inactive).
On the same counts, the results for `CN(C)CCCn1cc(C2=C(c3c[nH]c4ccccc34)C(=O)NC2=O)c2ccccc21` [Bisindolylmaleimide I] are 85.8, 80.3, 111 (inactive) and 131 (inactive).
Consider `Cl.Clc1cccc(Cl)c1NC1=NCCN1` [Clonidine hydrochloride], for which the values for the cell number in the assay with HCC1569 [1] and in the assay with TDF [2] were 99.2 and 103, respectively. The H1.0 immunofluorescence intensity with TDF [3] was 94.1 (inactive); in the assay with HCC1569 [4], 90 (inactive).
On the same counts, the results for `CC1=CCCC(C)(O)C=CC(C(C)C)C(OC(=O)c2ccc(O)cc2)C1` (stereo not drawn) [Feroline] are 102, 96, 102 (inactive) and 93.3 (inactive).
Taken in the same sequence, the figures for `Cc1ccc(C(=O)c2ccc(CC(=O)O)n2C)cc1` [Tolmetin] were 101, 99, 104 (inactive) and 104 (inactive).
On the same counts, the results for `CC(C)NCC(O)COc1cccc2ccccc12` (stereo not drawn) [Propranolol] are 102, 106, 94.7 (inactive) and 108 (inactive).
Consider `NC/C=C/C(=O)O` [(E)-4-amino-2-butenoic acid], for which the cell number in the assay on HCC1569 [1] stood at 97.2; with TDF [2] it was 105. Further, the H1.0 immunofluorescence intensity with TDF [3] is 93.2 (inactive); in the assay on HCC1569 [4], 99.6 (inactive).
On the same counts, the results for `O=C(Nc1cccc(Nc2cc(Nc3cccc(C(F)(F)F)c3)ncn2)c1)C1CC1` [EGFR Inhibitor] are 54.7, 8.22, 178 (active) and 186 (active).
On the same counts, the results for `CS(=O)(=O)O.Cc1ccc(N(CC2=NCCN2)c2cccc(O)c2)cc1` [Phentolamine mesylate] are 99, 105, 97.7 (inactive) and 99.6 (inactive).
On the same counts, the results for `Nc1[nH]nc2nnc(-c3c(-c4ccccc4)nn4ccccc34)cc12` are 94.2, 100, 89.2 (inactive) and 117 (inactive).
Regarding `COc1ccc(C=CC(=O)Nc2ccccc2C(=O)O)cc1OC` [Tranilast], the figures for the cell number with HCC1569 [1] and with TDF [2] were 99.2 ± 2.1 and 103 ± 4.7, respectively. Further, the H1.0 immunofluorescence intensity in the assay on TDF [3] is 92.9 (inactive); with HCC1569 [4], 102 (inactive).
On the same counts, the results for `CCCCC=CCCCCCCCC(=O)O` [9(Z)-Tetradecenoic acid] are 98.2, 105, 104 (inactive) and 99.8 (inactive).
On the same counts, the results for `COc1ccc(N2C(=O)CSC2c2cccc(Br)c2)c(OC)c1` (stereo not drawn) are 59.5, 10.8, 156 (active) and 146 (active).
Taken in the same sequence, the figures for `CCCn1c(=O)[nH]c(=O)c2[nH]cnc21` [3-n-Propylxanthine] were 104, 105, 92.3 (inactive) and 101 (inactive).
Take `CC(=O)OCC(=O)C1(O)CCC2C3CCC4=CC(=O)CCC4(C)C3C(O)CC21C` (stereo not drawn) [Hydrocortisone 21-acetate]: the figures for the cell number with HCC1569 [1] and with TDF [2] were 99.8 and 104, respectively. The H1.0 immunofluorescence intensity was 78 (inactive) in the assay on TDF [3] and 109 (inactive) with HCC1569 [4].
On the same counts, the results for `CS(=O)(=O)O.C[C@H](NCc1ccc(OCc2cccc(F)c2)cc1)C(N)=O` are 99.7, 102, 97.6 (inactive) and 98.6 (inactive).
Taken in the same sequence, the figures for `CCC=CCC=CCC=CCC=CC=CC(O)CCCC(=O)O` (racemic) were 106, 94.7, 103 (inactive) and 99 (inactive).
Taken in the same sequence, the figures for `CCCCCCCCCCCCC(O)C(=O)O` (stereo not drawn) [2-Hydroxymyristic acid] were 103, 103, 95.6 (inactive) and 102 (inactive).
Regarding `CC(C)=CCc1cc2c(cc1O)oc(=O)c1c3ccc(O)cc3oc21`, the results for the cell number in the assay on HCC1569 [1] and in the assay on TDF [2] were 106 and 95.7, respectively. Also, the H1.0 immunofluorescence intensity is 94.4 (inactive) in the assay with TDF [3] and 106 (inactive) in the assay with HCC1569 [4].
Taken in the same sequence, the figures for `C#CCNCc1cc2cc(OCc3ccccc3)ccc2[nH]1` [N-((5-(benzyloxy)-1H-indol-2-yl)methyl)prop-2-yn-1-amine] were 82.8, 91, 96 (inactive) and 136 (inactive).
Taken in the same sequence, the figures for `COc1ccc(C2CC(=O)c3c(O)cc(O)cc3O2)cc1O` (stereo not drawn) [Hesperitine] were 98.4, 101, 98.1 (inactive) and 92.8 (inactive).
As for `Cc1cc(C)c(C=C2C(=O)Nc3ccccc32)[nH]1`, the cell number in the assay with HCC1569 [1] was 102; with TDF [2] it was 108 and 105. Further, the H1.0 immunofluorescence intensity was 94.2 (inactive) and 92.7 (inactive) in the assay on TDF [3]; 115 (inactive) and 103 (inactive) with HCC1569 [4].
As for `CC1(C)CCC2(C(=O)O)CCC3(C)C(=CCC4C5(C)CCC(O)C(C)(C)C5CCC43C)C2C1` (stereo not drawn) [Oleanolic acid], the cell number in the assay on HCC1569 [1] stood at 101; in the assay with TDF [2], 91.6. Also, the H1.0 immunofluorescence intensity is 101 (inactive) in the assay on TDF [3] and 89.8 (inactive) with HCC1569 [4].
On the same counts, the results for `CN(C)c1ccc(O)c2c1CC1CC3C(N(C)C)C(=O)C(C(N)=O)=C(O)C3(O)C(=O)C1=C2O.Cl` (stereo not drawn) [Minocycline hydrochloride] are 99, 109, 99.7 (inactive) and 100 (inactive).
On the same counts, the results for `Cl.Cl.NCCC(=O)NCCc1cnc[nH]1` [Carcinine dihydrochloride] are 97.3, 107, 94.6 (inactive) and 88.5 (inactive).
